{"source": "PubChem BioAssay AID588473", "about": "(Sanford-Burnham Center for Chemical Genomics, 2011)", "note": "Hit rate of the full screen: of about 350,000 compounds, about 1,600 (0.46%) were called active.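 The calls were made as follows: active = activation of at least 50%, plus an integration ratio under a set limit after plate pattern correction; inactive = the rest.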 The full list was thinned out, with actives kept by preference."}
{"test_system": "CRF-binding protein / CRF receptor 2 complex (human)", "assay": "activators of CRF-R2 with CRF-BP – cell-based, HEK293, calcium dye fluorescence, uHTS, primary screen (AID 588473);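 also: plate controls were neutral control wells without compound for no effect and CRF at EC100 for full effect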", "conditions": "calcium dye fluorescence (FLIPR), at 13.2 µM, active compounds read high, percent of saturating CRF peptide response"}
{"smiles": "O=S1(=O)C=C(SCCN2CCCC2)c2ccccc21", "activation": "0.69% (inactive)"}
{"smiles": "COc1ccc(/C=C2/SC(=O)N(CCCCCC(=O)Nc3ccccc3C(=O)O)C2=S)cc1", "activation": "-2.58% (inactive)"}
{"smiles": "CC1(C)N=C(c2ccccn2)C(C)(C)N1O", "activation": "2.11% (inactive)"}
{"smiles": "CN(CC(=O)Nc1ccccc1F)CC(=O)Nc1ccccc1Br", "activation": "-3.49% (inactive)"}
{"smiles": "CCOc1ccc(C2=CC(c3ccccc3)n3ncnc3N2)cc1", "note": "(stereo not given)", "activation": "53.1% (active)"}
{"smiles": "O=C1N[C@@H](c2ccccc2)COC(=O)[C@H](Cc2ccc(F)cc2)C/C=C\\C[C@@H]1CC(=O)N(CCO)Cc1ccccc1", "activation": "-2% (inactive)"}
{"smiles": "O=C(O)c1cc([N+](=O)[O-])c(Nc2cccc3ccccc23)c([N+](=O)[O-])c1", "activation": "-0.94% (inactive)"}
{"smiles": "COc1ccc(Br)cc1CN(C)CC(=O)Nc1cc([N+](=O)[O-])ccc1OC", "activation": "0.1% (inactive)"}
{"smiles": "OCCCNC(c1ccccc1)c1ccc(O)cc1", "note": "(stereo not given)", "activation": "-1.4% (inactive)"}
{"smiles": "CCc1ccccc1N1CN(Cc2ccco2)CNC1=S", "activation": "80.2% (active)"}
{"smiles": "CCOC(=O)NC(=O)C(=CNc1cccc(OC)c1)C(=O)NC(=O)OCC", "activation": "2.88% (inactive)"}
{"smiles": "CCC(=O)c1cc(F)ccc1OCC(=O)Nc1ccc2c(c1)OCCO2", "activation": "0.29% (inactive)"}
{"smiles": "N#CC1(NC(=O)COC(=O)CCN=C2NS(=O)(=O)c3ccccc32)CCCCC1", "activation": "8.71% (inactive)"}
{"smiles": "O=C(O)c1ccc(NC(=O)C2CCCCC2)cc1", "activation": "51.5% (active)"}
{"smiles": "CC(=O)OCC1(O)CC23CCC4c5ccoc5CCC4(C)C2CCC1C3", "note": "(stereo not given)", "activation": "4.09% (inactive)"}
{"smiles": "CC(NC(=O)Nc1ccccc1)c1ccccc1", "note": "(stereo not given)", "activation": "-0.98% (inactive)"}
{"smiles": "Cn1c(=O)c2c(nc(N3CCOCC3)n2CCNC2=NCCC2)n(C)c1=O", "activation": "-1.41% (inactive)"}
{"smiles": "CCN(Cc1ccncc1)C(=S)Nc1ccccc1C", "activation": "-0.24% (inactive)"}
{"smiles": "CCCc1c(C(=O)N/N=C(\\C)CCc2ccc(OC)cc2)nnn1-c1nonc1N", "activation": "-0.36% (inactive)"}
{"smiles": "N#C/C(=C\\N1CCOCC1)S(=O)(=O)c1ccc(Cl)cc1", "activation": "-0.74% (inactive)"}
{"smiles": "O=C(Nc1cccc(S(=O)(=O)NC2=NCCC2)c1)C1CCCCC1", "activation": "1.06% (inactive)"}
{"smiles": "Cc1cccn2c(=O)c(/C=C(\\C#N)C(N)=O)c(N3CCCCCC3)nc12", "activation": "-2.5% (inactive)"}
{"smiles": "CC(=O)Nc1ccc(S(=O)(=O)N(C)c2ccc(OCC(=O)OCC(=O)N3CCCCC3)cc2)cc1", "activation": "-1.11% (inactive)"}
{"smiles": "COc1cc(OC)c(-n2cc(-c3ccc(Cl)cc3)[nH]c2=O)cc1Cl", "activation": "180% (active)"}
{"smiles": "O=C(Nc1cccc2ccccc12)c1onc2c1CCCC2", "activation": "-2.42% (inactive)"}
{"smiles": "Cc1ccc(-c2ccnc3[nH]n(-c4ccccc4)c(=O)c23)cc1", "activation": "0.1% (inactive)"}
{"smiles": "COc1cc(NC(=O)c2ccccc2NS(=O)(=O)c2ccc(Cl)s2)cc(OC)c1", "activation": "59.3% (active)"}
{"smiles": "Cc1ccc(-n2[nH]c(C)c(/C=N/N3C(=O)c4cccc5cccc(c45)C3=O)c2=O)cc1", "activation": "113% (active)"}
{"smiles": "COc1ccc([C@H]2CC(=O)C=C(/C=C/c3ccc(Cl)cc3)C2)cc1", "activation": "2.34% (inactive)"}
{"smiles": "Cc1onc(-c2ccccc2)c1C(=O)N=C(N)c1ccc(Cl)cc1", "activation": "2.16% (inactive)"}
{"smiles": "Cc1ccc(C(=O)COC(=O)CCCC(=O)NC2CCCCC2)cc1[N+](=O)[O-]", "activation": "1.32% (inactive)"}
{"smiles": "CC(OC(=O)CN1C(=O)C2CCCCC2C1=O)C(=O)Nc1ncc(Cl)cc1Cl", "note": "(stereo not given)", "activation": "0.41% (inactive)"}
{"smiles": "O=C(COC(=O)C1(c2ccc(F)cc2)CCCC1)N1CCNC1=O", "activation": "-1.56% (inactive)"}
{"smiles": "CC1COc2ccccc2N1S(=O)(=O)c1ccccc1", "note": "(stereo not given)", "activation": "2.38% (inactive)"}
{"smiles": "Cc1cccn2c(=O)c(/C=C3\\SC(=S)N(CC(C)C)C3=O)c(NCCCOC(C)C)nc12", "activation": "83% (active)"}
{"smiles": "CSc1ccccc1NC(=O)C(C)N1C(=O)c2ccccc2S1(=O)=O", "note": "(stereo not given)", "activation": "1.1% (inactive)"}
{"smiles": "CC1CC(NC(=O)/C(C#N)=C/c2ccc[nH]2)CC(C)(C)C1", "note": "(stereo not given)", "activation": "2.1% (inactive)"}
{"smiles": "N#C/C(=C/c1ccc(N2CCCCC2)o1)C(=O)NCCc1c[nH]c2ccccc12", "activation": "138% (active)"}
{"smiles": "CCn1nnnc1SCC(=O)c1ccc(C)cc1C", "activation": "1.45% (inactive)"}
{"smiles": "COc1cccc(-c2nnc(NC(=O)c3ccc(S(=O)(=O)N(CC(C)C)CC(C)C)cc3)o2)c1", "activation": "98.1% (active)"}
{"smiles": "Cc1cc(C)c(S(=O)(=O)NCC(c2ccc3c(c2)OCO3)N2CCOCC2)c(C)c1", "note": "(stereo not given)", "activation": "-1.15% (inactive)"}
{"smiles": "Cc1cnc(C(=O)Oc2cccc(Cl)c2Cl)cn1", "activation": "-0.24% (inactive)"}
{"smiles": "O=C(NCCc1ccccc1Cl)C1CCC(=O)N(CCCc2ccccc2)C1", "note": "(stereo not given)", "activation": "-1.43% (inactive)"}
{"smiles": "CC(Nc1ccc([N+](=O)[O-])cc1[N+](=O)[O-])c1ccccc1", "note": "(stereo not given)", "activation": "-3.71% (inactive)"}
{"smiles": "Cc1ccc(NC(=O)CSc2nc(=O)n(CCN(C)C)c3c2CCCC3)c(C)c1", "activation": "-0.4% (inactive)"}
{"smiles": "CCC(C(=O)Nc1ccc(C(C)C)cc1)c1ccccc1", "note": "(stereo not given)", "activation": "84.3% (active)"}
{"smiles": "CCCCCCSc1ccc([C@@H]2[C@@H]3C(=O)N(CC)C(=O)[C@@H]3[C@]3(C(=O)OC)CCCCN23)cc1OC", "activation": "5.06% (inactive)"}
{"smiles": "CC(C)C(=O)NC(=S)Nc1ccccc1F", "activation": "-2.1% (inactive)"}
{"smiles": "COc1ccc(C(=O)OCC(=O)NCC2CCCCC2)cc1S(=O)(=O)N1CCCc2ccccc21", "activation": "1.36% (inactive)"}
{"smiles": "CCCc1cc(=O)n2[nH]c(SCc3ccccc3)nc2n1", "activation": "1.41% (inactive)"}
{"smiles": "O=C(COc1ccc(Cl)cc1)NC(=S)Nc1ccccc1N1CCOCC1", "activation": "1.42% (inactive)"}
{"smiles": "OC(COCCC12CC3CC(CC(C3)C1)C2)CN1CCCCC1", "note": "(stereo not given)", "activation": "0.79% (inactive)"}
{"smiles": "Cc1nn(C(C)(C)C)c(OC(=O)CC(C)C)c1S(=O)(=O)c1ccccc1", "activation": "4.7% (inactive)"}
{"smiles": "O=C(Nc1ccccc1C(F)(F)F)N1CCCC1c1cccnc1", "note": "(stereo not given)", "activation": "0.09% (inactive)"}
{"smiles": "CCCNC(=O)c1ccc(N2CCC3(CC2)CC(c2ccc(Cl)cc2)=NO3)c([N+](=O)[O-])c1", "activation": "0.95% (inactive)"}
{"smiles": "COc1cc(N=Cc2c(O)c3ccccc3oc2=O)c(OC)cc1Cl", "activation": "66.4% (active)"}
{"smiles": "CCCCCCCC[n+]1cccc(C(=O)N2c3c(nc(N)[nH]c3=O)NC(C)C2C)c1", "note": "(stereo not given)", "activation": "-1.35% (inactive)"}
{"smiles": "CC(C(=O)O)N1C(=O)c2cccc3cccc1c23", "note": "(stereo not given)", "activation": "-0.43% (inactive)"}
{"smiles": "CC(C)(C)C1CCc2c(sc3nc(SCC(N)=O)nc(N)c23)C1", "note": "(stereo not given)", "activation": "0.65% (inactive)"}
{"smiles": "Cc1ccc(CNC(=O)c2cccc3c2C(=O)c2ccc(N4CCC(C)CC4)cc2S3(=O)=O)cc1", "activation": "56.2% (active)"}
